Assay results published in PubChem BioAssay (Tox21).
Inconclusive results are not listed. A call without a number means that no potency is given here. Some structures have more than one record in an assay (separate samples or runs), and their calls can disagree. The source made the active and inactive calls. Unless noted, calls come from the whole dose curve; as a rule, active = well fitted curve in the direction sought with a large enough effect in the repeat runs; inconclusive = weak or mixed curves; inactive = no such curve, though single readings can be large; an effect the other way counts as inactive or inconclusive.

What was measured:
[1] = biological target: Aryl hydrocarbon receptor (Homo sapiens) (UniProt P35869); assay: qHTS assay to identify small molecule that activate the aryl hydrocarbon receptor (AhR) signaling pathway (AID 743085); note: nearly all actives have a fitted effect of over 15% in size; note: potency is the fitted concentration of half-maximal effect;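 for activation: HG2L7.5c1 human HepG2 liver cells with stably integrated DRE-driven firefly reporter; series mostly up to about 70 µM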
Outline: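 Luminescence (ONE-Glo) from a dioxin-responsive-element luciferase reporter in HG2L7.5c1 HepG2 cells after 24 hr compound exposure at 37C; viability measured by CellTiter-Fluor fluorescence beforehand.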

[2] = qHTS assay to identify small molecule that activate the aryl hydrocarbon receptor (AhR) signaling pathway - cell viability counter screen (AID 743086); note: nearly all actives have a fitted effect of over 45% in size; note: potency is the fitted concentration of half-maximal effect
Outline: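 HepG2-AhR-luc (HG2L7.5c1) cells, 4000/well, treated 24 h at 37 C with compound; viability measured as CellTiter-Fluor fluorescence after 30 min in the same wells as the luciferase read.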

[3] = qHTS assay to identify small molecule antagonists of the peroxisome proliferator-activated receptor gamma (PPARg) signaling pathway - cell viability counter screen (AID 743194); settings: Potency: co-treated with 50 nM rosiglitazone; note: nearly all actives have a fitted effect of over 55% in size
Outline: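 Cytotoxicity counter screen in PPARg-bla HEK293H cells, same wells as reporter assay. Compounds plus 50 nM rosiglitazone (final) for 17 h at 37 C, then viability read by CellTiter-Glo luminescence.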

[4] = qHTS assay for small molecule agonists of the antioxidant response element (ARE) signaling pathway (AID 743202; active = well fitted activation curve with a large enough effect in the signal ratio in the repeat runs, not every such curve was filed as active; the % refers to the signal ratio)
Outline: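 ARE-bla HepG2 cells (beta-lactamase reporter under the antioxidant response element), plated 5 hours, then exposed to compounds 16 hours at 37 C. LiveBLAzer B/G FRET substrate added for 2 hours at room temperature; fluorescence intensity read.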

[5] = qHTS assay for small molecule agonists of the antioxidant response element (ARE) signaling pathway - cell viability counter screen (AID 743203; calls by dose curve; note: nearly all actives have a fitted effect of over 55% in size)
Outline: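 ARE-bla HepG2 cells were plated, rested 5 h at 37C/5% CO2, then exposed to compounds in DMSO for 16 h. Viability was read as CellTiter-Glo luminescence after 30 min at room temperature, in the same wells as the ARE screen.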

[6] = qHTS assay for small molecule activators of the heat shock response signaling pathway - cell viability counter screen (AID 743209); note: nearly all actives have a fitted effect of over 50% in size
Outline: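 HSE-bla HeLa cells plated overnight, then exposed to Tox21 compounds (23 nL in DMSO) for 5 h at 37 C. After the bla reporter read, CellTiter-Glo was added in the same wells and luminescence read after 30 min at room temperature.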

[7] = qHTS assay for small molecule activators of the heat shock response signaling pathway (AID 743210; active = well fitted activation curve with a large enough effect in the signal ratio in the repeat runs, with a control signal flat, not every such curve was filed as active; the % refers to the signal ratio; note: potency is the fitted concentration of half-maximal effect; for activation: series mostly up to about 63 µM)
Outline: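 HSE-bla HeLa cells (beta-lactamase reporter under heat shock response elements), plated overnight, then exposed to compounds 5 h at 37 C; LiveBLAzer B/G FRET substrate added, 2.5 h at room temperature, fluorescence intensity read.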

[8] = qHTS assay to identify small molecule agonists of the peroxisome proliferator-activated receptor delta (PPARd) signaling pathway - cell viability counter screen (AID 743211); note: nearly all actives have a fitted effect of over 55% in size
Outline: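 Viability was measured as CellTiter-Glo luminescence (30 min, room temperature) in the same wells as the beta-lactamase readout. GeneBLAzer PPARd UAS-bla HEK293H cells received compound after 5 h plating and were incubated 17 h at 37 C.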

[9] = qHTS assay to identify small molecule antagonists of the peroxisome proliferator-activated receptor delta (PPARd) signaling pathway - cell viability counter screen (AID 743213); note: nearly all actives have a fitted effect of over 50% in size
Outline: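 CellTiter-Glo was added to PPARd-bla HEK293H wells following 17 h compound treatment in the presence of 300 nM L165041. Luminescence was recorded after 30 min at room temperature.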

[10] = biological target: Bile acid receptor (Homo sapiens) (UniProt Q96RI1); assay: qHTS assay to identify small molecule antagonists of the farnesoid-X-receptor (FXR) signaling pathway (AID 743217; active = well fitted inhibition curve with a large enough effect in the signal ratio in the repeat runs, not every such curve was filed as active; the % refers to the signal ratio)
Outline: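 FXR-UAS-bla HEK 293T cells (beta-lactamase reporter) given compound plus chenodeoxycholic acid (50 uM final), 16 h at 37C. LiveBLAzer B/G FRET substrate added for 2 h at room temperature; fluorescence read.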

[11] = qHTS assay to identify small molecule agonists of the farnesoid-X-receptor (FXR) signaling pathway - cell viability counter screen (AID 743218); note: nearly all actives have a fitted effect of over 45% in size
Outline: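 FXR-UAS-bla HEK 293T cells exposed to compounds for 16 h at 37C. Cytotoxicity read in the same wells by CellTiter-Glo luminescence after 30 min at room temperature, following the beta-lactamase FRET read.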

[12] = biological target: Bile acid receptor (Homo sapiens) (UniProt Q96RI1); assay: qHTS assay to identify small molecule agonists of the farnesoid-X-receptor (FXR) signaling pathway (AID 743220; active = well fitted activation curve with a large enough effect in the signal ratio in the repeat runs, not every such curve was filed as active; the % refers to the signal ratio)
Outline: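 Beta-lactamase reporter under UAS control in GeneBLAzer FXR HEK 293T cells (5000/well) measured with LiveBLAzer FRET substrate after 2 h at room temperature. Compound exposure lasted 16 h at 37C.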

[13] = qHTS assay to identify small molecule antagonists of the farnesoid-X-receptor (FXR) signaling pathway - cell viability counter screen (AID 743221; active = well fitted cell-killing curve with a large enough effect in the repeat runs, not every such curve was filed as active; note: nearly all actives have a fitted effect of over 50% in size)
Outline: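 Cytotoxicity counter screen run in the FXR-bla reporter wells: HEK 293T cells exposed to compound with 50 uM (final) chenodeoxycholic acid for 16 h, 37 C, then viability measured by CellTiter-Glo luminescence after 30 min, room temperature.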

[14] = biological target: Vitamin D3 receptor (Homo sapiens) (UniProt P11473); assay: qHTS assay to identify small molecule agonists of the vitamin D receptor (VDR) signaling pathway (AID 743222; calls by dose curve)
Outline: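 VDR-bla cells plated 4 h at 37 C, then exposed to compounds for 16 h at 37 C. Beta-lactamase reporter activity measured by fluorescence after 2 h room-temperature loading with LiveBLAzer B/G FRET substrate.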

[15] = qHTS assay to identify small molecule agonists of the vitamin D receptor (VDR) signaling pathway - cell viability counter screen (AID 743224); note: nearly all actives have a fitted effect of over 50% in size; note: potency is the fitted concentration of half-maximal effect
Outline: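 VDR-bla cells, 4 h after plating, exposed to compounds for 16 h at 37C; viability then read in the same wells as CellTiter-Glo luminescence after 30 min at room temperature, following the bla FRET read.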

[16] = biological target: Peroxisome proliferator-activated receptor gamma (Homo sapiens) (UniProt P37231); assay: qHTS assay to identify small molecule agonists of the peroxisome proliferator-activated receptor gamma (PPARg) signaling pathway (AID 743094; active = well fitted activation curve with a large enough effect in the signal ratio in the repeat runs, not every such curve was filed as active; the % refers to the signal ratio)
Outline: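 GeneBLAzer PPARg UAS-bla HEK293H cells were plated, rested 5 h, then exposed to compounds for 17 h at 37C. Beta-lactamase activity was read by LiveBLAzer B/G FRET substrate fluorescence after 1 h at room temperature.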

[17] = biological target: Peroxisome proliferator-activated receptor gamma (Homo sapiens) (UniProt P37231); assay: qHTS assay to identify small molecule antagonists of the peroxisome proliferator-activated receptor gamma (PPARg) signaling pathway (AID 743191; calls by dose curve; note: nearly all actives have a fitted effect of over 30% in size; note: potency is the fitted concentration of half-maximal effect)
Outline: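 GeneBLAzer PPARg UAS-bla HEK293H cells, 5 h post-plating, exposed to compounds 17 h at 37C. LiveBLAzer B/G FRET substrate added for 1 h at room temperature; beta-lactamase reporter read by fluorescence intensity.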

[18] = biological target: Peroxisome proliferator-activated receptor delta (Homo sapiens) (UniProt Q03181); assay: qHTS assay to identify small molecule agonists of the peroxisome proliferator-activated receptor delta (PPARd) signaling pathway (AID 743212; calls by dose curve)
Outline: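 GeneBLAzer UAS-bla HEK293H cells carrying a PPARδ construct were exposed to compounds at 37 °C. Beta-lactamase activity was read by FRET fluorescence after 2 h at room temperature with LiveBLAzer B/G substrate.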

[19] = biological target: Peroxisome proliferator-activated receptor delta (Homo sapiens) (UniProt Q03181); assay: qHTS assay to identify small molecule antagonists of the peroxisome proliferator-activated receptor delta (PPARd) signaling pathway (AID 743215; active = well fitted inhibition curve with a large enough effect in the signal ratio in the repeat runs, not every such curve was filed as active; the % refers to the signal ratio;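 note: cells stimulated with agonist L165041 at 300 nM final during compound exposure; series mostly up to about 62 µM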)
Outline: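 PPARd-bla HEK293H cells (UAS-bla reporter) preincubated 5 h, then given compound plus 300 nM final L165041 agonist for 17 h at 37 C. Beta-lactamase activity read by LiveBLAzer B/G FRET substrate fluorescence after 2 h at room temperature.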

[20] = biological target: Vitamin D3 receptor (Homo sapiens) (UniProt P11473); assay: qHTS assay to identify small molecule antagonists of the vitamin D receptor (VDR) signaling pathway (AID 743223; active = well fitted inhibition curve with a large enough effect in the signal ratio in the repeat runs, not every such curve was filed as active; the % refers to the signal ratio)
Outline: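 Antagonist mode: compound added to VDR-bla cells alongside agonist 1alpha,25-dihydroxyvitamin D3 (3 nM final), incubation 16 h at 37C. Read-out is LiveBLAzer FRET fluorescence, 2 h at room temperature.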

Chain of Vitamin D3 receptor (Homo sapiens) (P11473 whole entry, looked up): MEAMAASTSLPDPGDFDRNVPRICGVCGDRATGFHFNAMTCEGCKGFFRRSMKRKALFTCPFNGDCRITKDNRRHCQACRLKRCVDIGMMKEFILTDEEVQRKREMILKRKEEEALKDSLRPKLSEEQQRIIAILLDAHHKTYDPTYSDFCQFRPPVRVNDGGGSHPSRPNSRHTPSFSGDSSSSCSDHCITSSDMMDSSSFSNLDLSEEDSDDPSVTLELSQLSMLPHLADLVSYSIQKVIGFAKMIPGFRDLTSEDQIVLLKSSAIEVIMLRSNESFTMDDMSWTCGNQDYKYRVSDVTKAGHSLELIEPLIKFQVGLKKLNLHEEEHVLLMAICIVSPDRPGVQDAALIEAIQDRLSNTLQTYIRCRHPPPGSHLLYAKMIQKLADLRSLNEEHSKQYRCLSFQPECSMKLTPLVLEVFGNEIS
Chain of Aryl hydrocarbon receptor (Homo sapiens) (P35869 whole entry, looked up): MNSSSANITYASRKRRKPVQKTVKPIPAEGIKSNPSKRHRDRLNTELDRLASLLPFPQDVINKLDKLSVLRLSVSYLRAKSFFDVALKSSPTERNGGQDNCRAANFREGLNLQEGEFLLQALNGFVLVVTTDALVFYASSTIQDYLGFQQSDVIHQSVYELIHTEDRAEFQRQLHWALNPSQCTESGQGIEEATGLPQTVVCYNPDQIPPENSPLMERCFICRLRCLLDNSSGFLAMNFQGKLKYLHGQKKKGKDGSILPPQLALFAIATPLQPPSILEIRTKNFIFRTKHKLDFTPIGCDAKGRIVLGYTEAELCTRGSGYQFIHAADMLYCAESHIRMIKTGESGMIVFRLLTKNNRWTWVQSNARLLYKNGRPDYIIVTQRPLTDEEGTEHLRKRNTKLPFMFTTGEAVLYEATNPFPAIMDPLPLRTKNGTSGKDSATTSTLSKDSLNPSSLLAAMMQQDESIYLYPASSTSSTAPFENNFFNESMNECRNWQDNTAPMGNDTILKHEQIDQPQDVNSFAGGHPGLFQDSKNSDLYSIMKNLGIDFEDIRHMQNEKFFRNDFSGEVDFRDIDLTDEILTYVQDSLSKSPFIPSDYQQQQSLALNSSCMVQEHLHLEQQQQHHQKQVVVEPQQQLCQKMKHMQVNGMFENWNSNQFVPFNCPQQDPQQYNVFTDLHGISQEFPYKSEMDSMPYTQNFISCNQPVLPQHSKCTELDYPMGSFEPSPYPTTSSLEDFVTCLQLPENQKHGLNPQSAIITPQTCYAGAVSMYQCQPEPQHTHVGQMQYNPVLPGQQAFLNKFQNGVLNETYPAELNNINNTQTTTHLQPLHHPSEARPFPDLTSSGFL
Chain of Bile acid receptor (Homo sapiens) (Q96RI1 whole entry, looked up): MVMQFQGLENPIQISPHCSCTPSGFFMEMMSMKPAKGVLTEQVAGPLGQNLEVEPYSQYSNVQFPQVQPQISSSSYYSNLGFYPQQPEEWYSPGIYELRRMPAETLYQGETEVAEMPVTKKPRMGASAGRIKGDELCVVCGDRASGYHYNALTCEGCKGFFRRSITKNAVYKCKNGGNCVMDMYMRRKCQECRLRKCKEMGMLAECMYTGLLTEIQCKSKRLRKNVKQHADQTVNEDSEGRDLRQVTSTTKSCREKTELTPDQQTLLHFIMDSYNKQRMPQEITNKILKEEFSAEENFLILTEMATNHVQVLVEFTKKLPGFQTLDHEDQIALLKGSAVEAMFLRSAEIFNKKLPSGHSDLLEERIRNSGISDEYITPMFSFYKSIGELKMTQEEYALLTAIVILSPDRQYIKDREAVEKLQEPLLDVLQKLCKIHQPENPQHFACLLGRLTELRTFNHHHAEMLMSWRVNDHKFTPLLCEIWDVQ
Chain of Peroxisome proliferator-activated receptor delta (Homo sapiens) (Q03181 whole entry, looked up): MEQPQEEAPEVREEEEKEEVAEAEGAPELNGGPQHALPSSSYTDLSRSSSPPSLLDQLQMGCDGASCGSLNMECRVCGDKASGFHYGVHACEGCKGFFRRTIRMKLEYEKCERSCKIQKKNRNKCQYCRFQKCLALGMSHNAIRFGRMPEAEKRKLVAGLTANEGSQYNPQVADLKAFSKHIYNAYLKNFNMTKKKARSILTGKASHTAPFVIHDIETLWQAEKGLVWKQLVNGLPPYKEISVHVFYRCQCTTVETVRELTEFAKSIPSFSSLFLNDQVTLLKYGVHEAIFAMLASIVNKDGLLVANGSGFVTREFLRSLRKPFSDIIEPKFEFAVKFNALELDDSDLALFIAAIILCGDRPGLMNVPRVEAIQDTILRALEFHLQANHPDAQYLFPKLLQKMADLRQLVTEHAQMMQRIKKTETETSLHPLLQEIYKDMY
Chain of Peroxisome proliferator-activated receptor gamma (Homo sapiens) (P37231 whole entry, looked up): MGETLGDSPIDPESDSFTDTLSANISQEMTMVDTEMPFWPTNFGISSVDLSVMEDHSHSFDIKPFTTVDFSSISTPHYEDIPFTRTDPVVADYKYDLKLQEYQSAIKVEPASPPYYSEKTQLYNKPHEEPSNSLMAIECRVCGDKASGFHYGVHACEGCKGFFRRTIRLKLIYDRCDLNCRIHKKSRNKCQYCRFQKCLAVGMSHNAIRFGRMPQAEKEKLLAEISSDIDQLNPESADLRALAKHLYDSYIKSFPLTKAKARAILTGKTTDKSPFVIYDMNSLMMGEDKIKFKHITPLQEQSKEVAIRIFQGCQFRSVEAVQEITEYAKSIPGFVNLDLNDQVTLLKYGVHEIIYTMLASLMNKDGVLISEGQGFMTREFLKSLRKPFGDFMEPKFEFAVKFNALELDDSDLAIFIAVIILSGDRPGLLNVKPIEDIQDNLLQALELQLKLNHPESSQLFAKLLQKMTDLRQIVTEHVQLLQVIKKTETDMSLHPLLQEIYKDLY

Structure (SMILES)	Potency [1]	Potency [2]	Potency [3]	Potency [4]	Potency [5]	Potency [6]	Potency [7]	Potency [8]	Potency [9]	outcome [10]	Potency [11]	outcome [12]	Potency [13]	outcome [14]	Potency [15]	outcome [16]	Potency [17]	outcome [18]	Potency [19]	outcome [20]
CC(C)C(C)(N)C#N (stereo unspecified)	inactive	inactive	inactive	inactive	inactive	inactive	inactive	inactive	inactive	inactive	inactive	inactive	inactive	inactive	inactive	–	–	–	–	–
C[C@H]1CCCC(=O)CCC/C=C/c2cc(O)cc(O)c2C(=O)O1	inactive	37.1 µM (active) and inactive	–	–	inactive	–	12.7 µM (active)	inactive	inactive	–	–	–	–	–	42.1 µM (active) and inactive	inactive	–	–	–	–
NC1(c2ccccc2)CCCCC1	inactive	inactive	–	inactive	inactive	inactive	inactive	inactive	inactive	–	inactive	inactive	inactive	–	inactive	–	inactive	inactive	inactive	–
C#CC(C)(C)O	inactive	inactive	inactive	inactive	inactive	inactive	inactive	inactive	inactive	inactive	inactive	inactive	–	inactive	inactive	–	–	–	inactive	inactive
O=C/C=C/c1ccco1	inactive	inactive	inactive	inactive	inactive	inactive	inactive	inactive	–	–	inactive	–	inactive	–	inactive	–	–	–	inactive	–
ClCCCCCCCl	inactive	inactive	–	inactive	inactive	inactive	inactive	inactive	inactive	–	inactive	–	inactive	inactive	inactive	inactive	–	–	–	inactive
CC1N=C(N)OC1c1ccccc1 (stereo unspecified)	inactive	inactive	–	inactive	inactive	–	inactive	inactive	inactive	–	inactive	inactive	inactive	inactive	inactive	inactive	–	inactive	inactive	inactive
N#CC(Br)(Br)C(N)=O	inactive	inactive	–	–	inactive	inactive	inactive	inactive	inactive	–	–	–	inactive	inactive	inactive	–	–	–	–	–
COc1cc(CC(C)N)cc(OC)c1OC (stereo unspecified)	inactive	inactive	inactive	inactive	inactive	inactive	inactive	inactive	inactive	–	inactive	–	inactive	–	inactive	–	inactive	–	inactive	–
CON(C)C(=O)Nc1ccc(Br)c(Cl)c1	30.6 µM (active)	inactive	–	inactive	inactive	inactive	–	inactive	–	–	inactive	–	–	inactive	inactive	inactive	–	–	–	–
CC[C@@H](CO)NC(=O)[C@@H]1C=C2c3cccc4[nH]cc(c34)C[C@H]2N(C)C1	inactive	inactive	inactive	inactive	inactive	inactive	–	inactive	–	–	inactive	–	inactive	–	inactive	–	–	–	inactive	–
C=CCc1cc(OC)c2c(c1)OCO2	inactive	inactive	–	inactive	inactive	inactive	inactive	inactive	inactive	–	inactive	–	–	inactive	inactive	inactive	–	inactive	inactive	inactive
COC1=CC(=O)O[C@@H](/C=C/c2ccccc2)C1	inactive	inactive	–	–	inactive	inactive	inactive	inactive	inactive	inactive	inactive	inactive	–	inactive	inactive	inactive	–	inactive	inactive	inactive
O=P(O)(O)c1ccccc1	inactive	inactive	inactive	inactive	inactive	inactive	inactive	inactive	inactive	–	inactive	–	inactive	inactive	inactive	–	–	inactive	–	inactive
O=C1CC(=O)NC(=O)N1	inactive	inactive	–	inactive	inactive	inactive	inactive	inactive	inactive	inactive	inactive	inactive	inactive	inactive	inactive	–	inactive	–	inactive	inactive
CCN(CC)CCOC(=O)C(O)(c1ccccc1)c1ccccc1	inactive	inactive	–	–	inactive	inactive	inactive	inactive	–	inactive	inactive	inactive	inactive	–	inactive	inactive	–	inactive	inactive	–
N#CN	inactive	inactive	–	inactive	inactive	inactive	inactive	inactive	inactive	–	inactive	–	inactive	inactive	inactive	inactive	–	inactive	–	inactive
C=C(Cl)CSC(=S)N(CC)CC	inactive	inactive	–	–	inactive	–	–	inactive	–	inactive	inactive	inactive	inactive	inactive	inactive	inactive	–	inactive	–	inactive
COc1ccc(C=O)cc1O	inactive	–	inactive	inactive	inactive	inactive	inactive	inactive	–	inactive	inactive	inactive	inactive	–	inactive	inactive	inactive	–	inactive	–
CS(=O)(=O)c1ccc(C(=O)C2C(=O)CCCC2=O)c(Cl)c1COCC(F)(F)F	inactive	inactive	inactive	inactive	inactive	inactive	–	inactive	inactive	–	inactive	–	inactive	inactive	inactive	–	inactive	inactive	inactive	inactive
CC(C)N(Cc1ccccc1)C(=O)C(C)(C)C	inactive	inactive	–	inactive	inactive	inactive	inactive	inactive	inactive	–	inactive	inactive	inactive	inactive	inactive	inactive	–	–	inactive	inactive
CCCCCCCCSC(=O)Oc1cc(Cl)nnc1-c1ccccc1	inactive	–	inactive	inactive	inactive	inactive	inactive	inactive	inactive	–	inactive	–	inactive	inactive	inactive	inactive	43.6 µM (active)	–	inactive	inactive
N[C@@H](Cc1ccc(Oc2cc(I)c(O)c(I)c2)c(I)c1)C(=O)O	inactive	inactive	inactive	inactive	inactive	inactive	inactive	inactive	inactive	inactive	inactive	inactive	inactive	–	inactive	–	–	inactive	inactive	–
CCN(CCO)CCO	inactive	–	inactive	–	inactive	inactive	inactive	inactive	inactive	–	inactive	–	inactive	inactive	inactive	inactive	inactive	inactive	–	inactive
O=C1CCCCC1Cl (stereo unspecified)	inactive	inactive	inactive	–	inactive	inactive	–	inactive	inactive	inactive	inactive	inactive	inactive	inactive	inactive	–	–	inactive	inactive	inactive
